# Test results: PubChem BioAssay AID2596 (National Center for Advancing Translational Sciences (NCATS), 2010)
# Records with an inconclusive call do not appear. A call without a number means that no potency is given here. The source made the active and inactive calls. The call rests on the fitted dose curve; in most records, active means well fitted inhibition curve with a large enough effect; inconclusive means small, poorly fitted or top-dose-only effect, or effect the other way; inactive means flat fitted curve, though single readings scatter.
# Target: Lysosomal acid glucosylceramidase (Homo sapiens) (UniProt P04062)
# Assay: qHTS Assay for Inhibitors and Activators of N370S glucocerebrosidase as a Potential Chaperone Treatment of Gaucher Disease: Purified N370S Glucocerebrosidase Cleavage of Glucosylceramide
# Conditions: purified N370S GCase; series mostly up to 77.6 µM
# Excerpt: NIH Chemical Genomics Center [NCGC]
# NIH Molecular Libraries Probe Production Centers Network [MLPCN]
# Assay Submitter (PI): Wei Zheng
# Glucocerebrosidase (GC) catalyzes the hydrolysis of beta-glucocerebroside to glucose and ceramide in lysosomes. Mutations in the glucocerebrosidase gene result in Gaucher disease, an autosomal recessive lysosomal storage disorder. Many of the mutations encountered in patients with Gaucher disease are missense alterations that may cause misfolding, decreased stability and/or mistrafficking of this lysosomal protein. […] These inhibitors include iminosugar analogs and three non-iminosugar inhibitors identified from a previous HTS of 62,000 compounds with the wild type recombinant enzyme. However, the enhancement of enzyme activity by the chaperone action of an enzyme inhibitor must be balanced against the direct inhibition of the enzyme. An enzyme activator could also function as a chaperone by binding to the enzyme and helping to correct its misfolding and mistrafficking. While activators for GC have not yet been identified, they may have better therapeutic potential than inhibitors. Therefore the discovery and development of chemical activators may provide a new strategy for the chaperone therapy.
# We have optimized a new assay using N370S mutant GC derived from the spleen of a Gaucher patient. […] In addition, the MLPCN compound library has expanded, which increases the chance of finding new and better probes.
# This assay characterizes compound activity using purified, mutant enzyme cleavage of the native substrate for the enzyme instead of mutant enzyme from tissue homogenate. Compound activity differences may be due to the absence of endogenous cofactors found in tissue homogenate as well as inherent differences in enzyme stability and catalytic activity using the difference substrates.
# NCGC Assay Protocol Summary:
# This is an enzyme assay using glucosylceramide from soy (Avanti Polar Lipids Catalog #: 131304P) as the substrate and recombinant human glucocerebrosidase as the enzyme preparation. Upon hydrolysis of the substrate, the glucose product can be detected using the Amplex Red Glucose Oxidase Assay Kit (Invitrogen catalog #: A22189). The product of this reaction can be read with a fluorescence plate reader with an excitation at 573 nm and an emission at 610 nm. Data were normalized to the controls for basal activity (without enzyme) and 100% activity (with enzyme). The AC50 values were determined from concentration-response data modeled with the standard Hill equation.
# Assay buffer for enzyme reaction: 50 mM citric acid (titrated with potassium phosphate to pH 5.9), 0.01% Tween-20 (pH 5.9 is an optimal condition for this enzyme assay)
# Assay buffer for Amplex Red reaction: Tris-HCl, pH 7.5
# 1536-well assay protocol for the glucocerebrosidase assay:
# (1) Add 2 ul/well glucocerebrosidase enzyme solution (5 nM final)
# (2) Add 23 nL compounds in DMSO solution. The final titration was 0.7 nM to 77 uM.
# (3) Add 1 ul of glucosylceramide solution (50 uM final)
# (4) Incubate at 37C for 40 min
# (5) Add 2 ul tris-HCl buffer with Amplex Red reagents
# (6) Incubate 45 min at room temperature.
# (7) Detect the assay plate in a ViewLux plate reader (PerkinElmer) with Ex=573 nm and Em=610nm.
# Keywords: Glucocerebrosidase, beta-glucosidase, Gaucher Disease, pharmacological chaperone, chaperone therapy, high throughput screening, glucocerebrosidase inhibitor, MLSMR, MLSCN, NIH Roadmap, qHTS and NCGC
# Lysosomal acid glucosylceramidase (Homo sapiens), sequence (P04062 whole entry N409S): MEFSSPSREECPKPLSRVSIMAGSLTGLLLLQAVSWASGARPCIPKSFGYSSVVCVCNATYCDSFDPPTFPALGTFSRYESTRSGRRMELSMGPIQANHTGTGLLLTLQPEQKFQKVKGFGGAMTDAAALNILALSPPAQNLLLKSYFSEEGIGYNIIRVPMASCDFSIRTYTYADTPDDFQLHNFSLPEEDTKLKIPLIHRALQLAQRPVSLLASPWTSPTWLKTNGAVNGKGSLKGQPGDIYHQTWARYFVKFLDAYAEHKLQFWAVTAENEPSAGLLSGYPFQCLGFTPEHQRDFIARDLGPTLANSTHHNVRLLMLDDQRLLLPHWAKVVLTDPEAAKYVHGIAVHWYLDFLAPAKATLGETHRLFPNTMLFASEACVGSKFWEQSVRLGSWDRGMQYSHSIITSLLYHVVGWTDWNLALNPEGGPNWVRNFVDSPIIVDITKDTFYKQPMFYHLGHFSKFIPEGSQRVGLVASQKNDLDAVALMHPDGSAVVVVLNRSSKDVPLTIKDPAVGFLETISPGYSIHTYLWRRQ
row,SMILES,Potency
1,CCCNC(=O)COC(=O)c1ccccc1OCC(=O)Nc1ccc(Br)cc1,inactive
2,O=S(=O)(c1ccc(Cl)cc1)N1CCN(c2nc(-c3cccs3)nc3ccccc23)CC1,inactive
3,O=S(=O)(c1ccc(F)cc1)N1CCN(c2nc(-c3ccccc3)nc3cc(Cl)ccc23)CC1,inactive
4,N#Cc1ccc(S(=O)(=O)N2CCN(c3nc(-c4cccs4)nc4ccccc34)CC2)cc1,inactive
5,O=S(=O)(c1ccccc1C(F)(F)F)N1CCN(c2nc(-c3cccs3)nc3ccccc23)CC1,inactive
6,COc1ccccc1NC(=O)COc1ccccc1C(=O)Nc1ccccc1,inactive
7,O=S(=O)(Cc1ccccc1)N1CCN(c2nc(-c3cccs3)nc3ccccc23)CC1,inactive
8,COc1ccc(-c2nc(N3CCN(S(=O)(=O)c4ccc(F)cc4)CC3)c3ccccc3n2)cc1,inactive
9,Cc1cc(C)n2ncc(C(=O)Nc3cccc(O)c3)c2n1,inactive
10,O=S(=O)(c1cccc(C(F)(F)F)c1)N1CCN(c2nc(-c3cccs3)nc3cc(Cl)ccc23)CC1,inactive
11,COc1ccc(S(=O)(=O)N2CCN(c3nc(-c4cccs4)nc4ccccc34)CC2)cc1,inactive
12,O=C(Nc1cc(Br)ccc1O)c1cnn2c(C(F)F)cc(C3CC3)nc12,inactive
13,O=S(=O)(c1ccc(Cl)cc1)N1CCN(c2nc(-c3ccc(Cl)cc3)nc3ccccc23)CC1,inactive
14,NS(=O)(=O)c1ccc(S(=O)(=O)N2CCN(c3nc(-c4cccs4)nc4ccccc34)CC2)cc1,inactive
15,Cc1cc(C)cc(N(CC(=O)NC2CCCCCC2)S(=O)(=O)c2c(C)[nH]c(=O)[nH]c2=O)c1,14.1 µM (active)
16,O=S(=O)(c1ccc2ccccc2c1)N1CCN(c2nc(-c3cccs3)nc3ccccc23)CC1,inactive
17,COc1ccc(-c2nc(N3CCN(S(=O)(=O)c4ccccc4)CC3)c3ccccc3n2)cc1,inactive
18,N=c1c2c(-c3ccccc3)c(-c3ccccc3)n(Cc3ccco3)c2ncn1CCCn1ccnc1,inactive
19,COc1cccc(S(=O)(=O)N2CCN(c3nc(-c4cccs4)nc4ccccc34)CC2)c1,inactive
20,CC1(C)CC(=O)C2=C(C1)c1c(ccc3ccccc13)NC2c1ccc(Br)o1 (configuration not stated),inactive
21,O=S(=O)(c1ccc(F)cc1)N1CCN(c2nc(-c3ccc(F)cc3)nc3cc(Cl)ccc23)CC1,inactive
22,Cc1cc(C)n2ncc(C(=O)Nc3ccc(Cl)c(Cl)c3)c2n1,inactive
